Holding throughout (set-up): scale not given: direction of the effect not stated beside the values
Assay [1] has as its target Protein translocase subunit SecA (Escherichia coli (strain K12)) (UniProt P10408). Description: Assay to Identify E. coli SecA ATPase Inhibitors. The assay is classed as functional. Particulars: 30 µM.
For assay [2], the target named is T1, Ubiquitin-activating enzyme e1, putative (Leishmania donovani (strain BPK282A1)) (UniProt E9BSI1).
T1 sequence (whole entry): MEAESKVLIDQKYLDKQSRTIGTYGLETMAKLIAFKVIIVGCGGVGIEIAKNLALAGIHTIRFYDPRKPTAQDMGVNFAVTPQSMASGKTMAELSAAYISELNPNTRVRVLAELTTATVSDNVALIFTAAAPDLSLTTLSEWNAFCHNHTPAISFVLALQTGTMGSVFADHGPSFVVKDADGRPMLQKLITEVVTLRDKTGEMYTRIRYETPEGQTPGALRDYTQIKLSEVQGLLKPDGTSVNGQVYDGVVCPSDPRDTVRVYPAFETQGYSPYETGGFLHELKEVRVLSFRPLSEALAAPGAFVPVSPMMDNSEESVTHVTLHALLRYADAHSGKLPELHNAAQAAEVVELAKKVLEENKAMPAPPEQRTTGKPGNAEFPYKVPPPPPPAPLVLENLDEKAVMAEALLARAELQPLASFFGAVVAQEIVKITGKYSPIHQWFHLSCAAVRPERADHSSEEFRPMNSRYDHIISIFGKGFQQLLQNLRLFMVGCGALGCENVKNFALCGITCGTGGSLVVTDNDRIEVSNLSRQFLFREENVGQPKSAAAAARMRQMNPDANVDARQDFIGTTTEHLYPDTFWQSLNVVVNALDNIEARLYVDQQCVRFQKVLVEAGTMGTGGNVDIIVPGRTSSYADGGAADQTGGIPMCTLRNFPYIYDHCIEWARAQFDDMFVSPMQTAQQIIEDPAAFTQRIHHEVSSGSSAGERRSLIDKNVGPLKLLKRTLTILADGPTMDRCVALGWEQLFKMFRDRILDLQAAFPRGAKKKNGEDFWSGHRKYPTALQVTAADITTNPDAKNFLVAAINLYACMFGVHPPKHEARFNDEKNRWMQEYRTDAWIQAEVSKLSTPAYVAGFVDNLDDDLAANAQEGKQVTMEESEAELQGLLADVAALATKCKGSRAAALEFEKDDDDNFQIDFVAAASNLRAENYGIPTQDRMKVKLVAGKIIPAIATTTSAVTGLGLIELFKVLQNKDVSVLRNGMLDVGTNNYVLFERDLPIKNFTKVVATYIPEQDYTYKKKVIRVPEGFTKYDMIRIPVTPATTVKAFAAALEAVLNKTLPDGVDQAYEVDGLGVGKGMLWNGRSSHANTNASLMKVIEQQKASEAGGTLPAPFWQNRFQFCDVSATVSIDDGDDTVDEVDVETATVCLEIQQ
Description: Leishmania donovani Ubiquitin Activating Enzyme (LdE1). Particulars: 30 µM. The class given is functional.

For assay [3], the target named is AMP-activated protein kinase, AMPK (Homo sapiens) (UniProt P54646+O43741+P54619+Q9UGJ0+Q9Y478+Q13131+Q9UGI9). Description: AMP-dependent Kinase enzyme assay. An in vitro enzyme assay that detects ADP turnover that is directly proportional to AMPK activity. This uses naive AMPK that is activated during the assay with MK-8722. The assay is classed as functional. To be noted: 30 µM.

The target of assay [4] is Sialic acid-binding Ig-like lectin 9 (Homo sapiens) (UniProt Q9Y336). Description: Hs-Siglec9 ALPHAscreen SOP 20170721. To be noted: 10 µM. In general terms: Bead proximity is the source of the signal in Alpha formats.
Sequence of Sialic acid-binding Ig-like lectin 9 (Homo sapiens) (Q9Y336 whole entry): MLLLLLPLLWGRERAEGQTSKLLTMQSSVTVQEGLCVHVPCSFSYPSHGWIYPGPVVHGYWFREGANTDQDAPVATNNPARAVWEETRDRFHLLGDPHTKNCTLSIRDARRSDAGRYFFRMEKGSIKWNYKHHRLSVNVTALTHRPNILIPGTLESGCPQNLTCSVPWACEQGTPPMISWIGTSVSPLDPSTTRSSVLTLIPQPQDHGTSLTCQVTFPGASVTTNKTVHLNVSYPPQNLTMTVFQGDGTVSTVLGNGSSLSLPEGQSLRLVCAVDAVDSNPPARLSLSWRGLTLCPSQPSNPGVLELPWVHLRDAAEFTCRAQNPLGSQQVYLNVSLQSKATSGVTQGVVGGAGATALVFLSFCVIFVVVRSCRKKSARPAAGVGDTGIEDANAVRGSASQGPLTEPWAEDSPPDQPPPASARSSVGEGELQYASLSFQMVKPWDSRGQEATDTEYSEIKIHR
A further assay deals with Trypanosoma cruzi. Description: Trypanosoma cruzi phosphomannomutase and mannose-1-phosphate guanylyltransferase assay. The assay is classed as functional. Particulars: 10 µM.
The target of assay [5] is T2, Arginase-2, mitochondrial (Homo sapiens) (UniProt P78540).
T2 sequence (whole entry): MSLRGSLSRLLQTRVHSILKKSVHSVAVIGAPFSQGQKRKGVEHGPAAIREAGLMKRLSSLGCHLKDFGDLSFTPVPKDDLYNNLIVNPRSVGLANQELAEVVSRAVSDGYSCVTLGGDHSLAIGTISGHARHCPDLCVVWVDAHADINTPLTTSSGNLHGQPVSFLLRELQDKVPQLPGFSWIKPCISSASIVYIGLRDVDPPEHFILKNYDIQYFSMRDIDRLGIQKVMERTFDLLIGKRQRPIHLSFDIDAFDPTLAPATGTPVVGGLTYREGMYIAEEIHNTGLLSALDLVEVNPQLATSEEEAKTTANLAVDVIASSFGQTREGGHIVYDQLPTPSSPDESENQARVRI
Description: in vitro enzyme assay to detect the production of urea directly proportional to the activity of Arginase II. Note: in the data most compounds retested in dose-response had high values. The assay is classed as functional. Particulars: 33.3 µM.

The target of assay [6] is T3, Proteasome subunit beta (Trypanosoma cruzi) (UniProt O96673).
T3 sequence (whole entry): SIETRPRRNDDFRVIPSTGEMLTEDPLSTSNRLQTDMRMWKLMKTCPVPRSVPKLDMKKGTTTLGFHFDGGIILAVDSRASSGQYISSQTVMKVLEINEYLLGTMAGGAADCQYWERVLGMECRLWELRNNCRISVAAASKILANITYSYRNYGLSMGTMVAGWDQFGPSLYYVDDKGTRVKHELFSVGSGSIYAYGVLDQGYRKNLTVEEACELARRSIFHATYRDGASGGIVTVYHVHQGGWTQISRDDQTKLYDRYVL
Description: Trypanosoma cruzi proteasome chymotrypsin-like activity (TcProtChymo) assay. Note: in the data most compounds retested in dose-response had high values. The class given is functional. Particulars: 9.37 µM.

Another assay is filed under the species Homo sapiens. Description: To identify inhibition of the IFN signalling (Jak-Stat) pathway via expression of an eGFP reporter gene under the control of an IFN-stimulated response element (ISRE) containing MxA promoter. The class given is functional. To be noted: 30 µM. (In general: A reporter such as luciferase makes a cellular process visible.)
Assay [7] deals with T4, Tyrosyl-tRNA synthetase, putative (Trypanosoma cruzi (strain CL Brener)) (UniProt Q4DSP6).
T4 sequence (whole entry): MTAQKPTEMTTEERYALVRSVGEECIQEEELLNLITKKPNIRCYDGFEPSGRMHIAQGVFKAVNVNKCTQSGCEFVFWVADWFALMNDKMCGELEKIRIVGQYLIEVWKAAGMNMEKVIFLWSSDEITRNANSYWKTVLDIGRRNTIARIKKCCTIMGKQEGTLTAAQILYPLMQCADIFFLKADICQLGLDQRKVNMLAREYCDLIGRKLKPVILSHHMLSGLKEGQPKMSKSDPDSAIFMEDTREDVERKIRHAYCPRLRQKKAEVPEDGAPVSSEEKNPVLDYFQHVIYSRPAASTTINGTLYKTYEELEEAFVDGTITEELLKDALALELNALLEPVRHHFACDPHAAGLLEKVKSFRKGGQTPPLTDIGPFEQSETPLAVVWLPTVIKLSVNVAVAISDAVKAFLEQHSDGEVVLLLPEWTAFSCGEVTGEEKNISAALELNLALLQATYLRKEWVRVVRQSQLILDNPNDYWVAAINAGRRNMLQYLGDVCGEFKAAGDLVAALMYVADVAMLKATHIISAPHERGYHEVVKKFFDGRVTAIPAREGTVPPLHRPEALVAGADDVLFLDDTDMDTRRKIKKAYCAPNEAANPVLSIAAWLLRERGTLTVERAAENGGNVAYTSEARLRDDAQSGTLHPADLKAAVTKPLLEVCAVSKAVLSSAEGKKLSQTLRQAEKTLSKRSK
Description: Trypanosoma cruzi tyrosyl tRNA synthetase (TcYRS) _High Tyrosine SOP. Note: in the data most compounds retested in dose-response had high values. The assay is classed as functional. Particulars: 30 µM.

In assay [8] the target is T4, Tyrosyl-tRNA synthetase, putative (Trypanosoma cruzi (strain CL Brener)). Description: Trypanosoma cruzi tyrosyl tRNA synthetase (TcYRS) SOP. The assay is classed as functional. Particulars: 30 µM.
The target in assay [9] is Chromo domain-containing protein 1 (Saccharomyces cerevisiae (strain ATCC 204508 / S288c) (Baker's yeast)) (UniProt P32657). Description: ScCHD-1 Enzyme Inhibition Assay. Note: in the data most compounds retested in dose-response had high values. The class given is functional. To be noted: 30 µM.
Sequence of Chromo domain-containing protein 1 (Saccharomyces cerevisiae (strain ATCC 204508 / S288c) (Baker's yeast)) (P32657 whole entry, the tested form may be a part): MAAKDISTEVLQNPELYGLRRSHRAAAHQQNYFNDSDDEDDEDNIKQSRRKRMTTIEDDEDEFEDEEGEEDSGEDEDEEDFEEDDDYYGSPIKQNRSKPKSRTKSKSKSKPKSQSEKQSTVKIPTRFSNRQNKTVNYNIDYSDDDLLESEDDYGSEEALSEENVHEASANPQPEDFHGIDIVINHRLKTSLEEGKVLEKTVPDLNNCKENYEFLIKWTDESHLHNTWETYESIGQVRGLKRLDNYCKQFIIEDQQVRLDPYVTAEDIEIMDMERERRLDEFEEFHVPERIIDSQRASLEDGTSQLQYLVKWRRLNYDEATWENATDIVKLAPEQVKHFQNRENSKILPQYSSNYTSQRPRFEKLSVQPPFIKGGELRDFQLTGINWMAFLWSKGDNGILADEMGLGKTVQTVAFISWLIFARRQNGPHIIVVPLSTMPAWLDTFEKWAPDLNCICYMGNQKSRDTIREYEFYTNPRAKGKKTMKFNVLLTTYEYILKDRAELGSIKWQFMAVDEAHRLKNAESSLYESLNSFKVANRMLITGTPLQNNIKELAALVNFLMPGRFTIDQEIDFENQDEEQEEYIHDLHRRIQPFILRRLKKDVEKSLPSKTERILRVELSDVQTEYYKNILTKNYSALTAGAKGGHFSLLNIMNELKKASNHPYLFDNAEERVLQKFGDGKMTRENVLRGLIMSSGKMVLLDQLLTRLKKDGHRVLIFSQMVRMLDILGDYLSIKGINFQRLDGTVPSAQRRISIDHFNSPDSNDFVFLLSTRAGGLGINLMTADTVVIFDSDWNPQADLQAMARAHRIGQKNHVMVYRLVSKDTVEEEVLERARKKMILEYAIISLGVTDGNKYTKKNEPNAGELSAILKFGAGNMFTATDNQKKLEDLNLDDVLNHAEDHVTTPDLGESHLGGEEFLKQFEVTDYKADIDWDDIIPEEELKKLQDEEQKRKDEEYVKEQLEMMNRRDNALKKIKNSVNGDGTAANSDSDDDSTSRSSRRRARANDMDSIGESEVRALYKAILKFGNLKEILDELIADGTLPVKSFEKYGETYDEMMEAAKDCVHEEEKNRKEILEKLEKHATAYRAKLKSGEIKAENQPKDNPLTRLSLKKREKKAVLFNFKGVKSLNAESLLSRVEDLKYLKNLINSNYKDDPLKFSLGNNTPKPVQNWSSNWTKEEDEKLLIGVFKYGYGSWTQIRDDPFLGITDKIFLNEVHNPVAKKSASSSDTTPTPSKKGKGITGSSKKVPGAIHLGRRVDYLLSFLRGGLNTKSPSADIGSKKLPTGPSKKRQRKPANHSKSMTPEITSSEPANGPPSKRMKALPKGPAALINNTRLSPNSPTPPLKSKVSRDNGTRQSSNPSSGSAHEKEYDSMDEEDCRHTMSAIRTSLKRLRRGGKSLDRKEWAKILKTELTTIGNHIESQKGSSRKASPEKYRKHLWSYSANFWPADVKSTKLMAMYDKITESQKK

For some assays here: Entries with a potency or affinity are not part of this list.

Sequence of Protein translocase subunit SecA (Escherichia coli (strain K12)) (P10408 whole entry): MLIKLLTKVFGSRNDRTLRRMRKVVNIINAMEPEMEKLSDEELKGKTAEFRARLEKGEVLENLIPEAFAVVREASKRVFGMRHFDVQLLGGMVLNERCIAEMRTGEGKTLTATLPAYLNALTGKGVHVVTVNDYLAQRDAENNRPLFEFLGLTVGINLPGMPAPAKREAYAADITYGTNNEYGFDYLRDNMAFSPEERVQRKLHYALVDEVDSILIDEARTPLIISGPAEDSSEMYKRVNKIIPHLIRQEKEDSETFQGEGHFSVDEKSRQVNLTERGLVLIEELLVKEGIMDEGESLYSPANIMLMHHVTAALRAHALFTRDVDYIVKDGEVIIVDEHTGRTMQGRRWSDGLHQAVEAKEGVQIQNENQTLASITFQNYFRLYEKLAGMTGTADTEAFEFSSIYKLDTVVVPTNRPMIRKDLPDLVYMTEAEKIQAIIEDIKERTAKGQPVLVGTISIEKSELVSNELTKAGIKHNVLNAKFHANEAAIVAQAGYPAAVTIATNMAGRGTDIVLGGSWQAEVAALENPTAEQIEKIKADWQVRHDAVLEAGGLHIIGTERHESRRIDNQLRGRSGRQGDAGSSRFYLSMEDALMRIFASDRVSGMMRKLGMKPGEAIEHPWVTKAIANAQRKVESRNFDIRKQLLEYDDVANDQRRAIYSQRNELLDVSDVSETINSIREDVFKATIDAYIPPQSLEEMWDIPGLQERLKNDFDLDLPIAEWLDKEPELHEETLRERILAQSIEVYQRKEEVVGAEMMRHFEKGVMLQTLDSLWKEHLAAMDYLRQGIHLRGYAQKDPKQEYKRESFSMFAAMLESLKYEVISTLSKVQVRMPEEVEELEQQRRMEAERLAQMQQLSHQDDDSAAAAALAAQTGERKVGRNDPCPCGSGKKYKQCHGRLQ

Take `Cc1cnn(CCNCC(O)COc2c(C)ccc(C)c2C)c1` (stereo not given): the Percent Effect is -5.33% in assay [1]; 20.2% in assay [2]; -11.8% in [3]; 20.1% in [4]; 6.7% in the assay on Trypanosoma cruzi; -4.56% in assay [5]. Moreover, the Percent Effect in assay [6] was 8.27%; in the assay listed under Homo sapiens, -1.01%; in assay [7], 7.39%; in assay [8], 21.5%; in assay [9], -4.18%.

For the compound `CC(C)n1c(C2CCCN(CCS(C)(=O)=O)C2)nc2ccccc21` (stereo not given), the Percent Effect in assay [1] is -2.02%; in [2], 8.11%; in assay [3], 1.95%; in assay [4], -0.0156%; in the assay with Trypanosoma cruzi, 0.586%; in [5], 13.8%. Also, the Percent Effect was 7.69% in assay [6]; -5.65% in the assay listed under Homo sapiens; 5.94% in [7]; 8.54% in [8]; -2.93% in assay [9].

On to `Cc1nnc(C(C)N2CCN(Cc3ccc(C#N)cc3)CC2)o1` (stereo not given), for which the Percent Effect was -3.48% in [1]; 8.11% in assay [2]; -6.14% in assay [3]; 9.9% in [4]; -8.77% in the assay on Trypanosoma cruzi; 27.7% in assay [5]. For the same compound, the Percent Effect in assay [6] was -5.22%; in the assay listed under Homo sapiens, 5.6%; in assay [7], 0.493%; in [8], 3.7%; in assay [9] it was 0.608%.

Regarding `CN(Cc1cccc(Cl)c1)S(=O)(=O)N1CCOCC1`, the Percent Effect was -3.38% in assay [1]; 10.5% in [2]; 6.62% in assay [3]; -2.67% in assay [4]; 4.58% in the assay with Trypanosoma cruzi; -5.92% in assay [5]. Besides, the Percent Effect in assay [6] is 23.9%; in the assay filed under Homo sapiens it was -6.09%; in [7], 1.06%; in assay [8] it was 15.6%; in [9], -2.59%.

In the case of `COCCC1COC2(CCN(C(=O)c3ccco3)CC2)C1` (stereo not given), the Percent Effect in assay [1] is -2.43%; in [2] it was 13.3%; in assay [3], 5.93%; in assay [4] it was 0.194%; with Trypanosoma cruzi, -0.787%; in [5], 3.5%. For the same compound, the Percent Effect is 0.264% in [6]; 0.48% in the assay filed under Homo sapiens; 8.51% in assay [7]; 16.7% in assay [8]; -2.69% in assay [9].

As for `O=C(NCCCNC(=O)c1cccc(O)c1)Nc1ccc(F)cc1F`, the Percent Effect in assay [1] is -7.43%; in [2], 18.4%; in assay [3] it was 7.05%; in assay [4], -5.18%; in the assay with Trypanosoma cruzi, 2.24%; in assay [5], -3.55%. Also, the Percent Effect in assay [6] is 12.9%; in the assay listed under Homo sapiens, 3.94%; in [7], 2.13%; in assay [8] it was 15.6%; in assay [9], -5.87%.

For the compound `c1ccc(Cn2ccnc2CN2CCOC(Cn3cccn3)C2)cc1` (stereo not given), the Percent Effect in assay [1] is -9.1%; in [2], 3.8%; in assay [3] it was 9.54%; in assay [4], 2.25%; in the assay with Trypanosoma cruzi, -7.69%; in assay [5], -5.81%. Further, the Percent Effect in assay [6] was 4.12%; in the assay listed under Homo sapiens it was 2.94%; in [7], 8.33%; in [8], 17.7%; in [9] it was -16.1%.

In the case of `O=C(CN1CCCC1Cn1cncn1)Nc1cccnc1` (stereo not given), the Percent Effect in assay [1] was -3.94%; in assay [2], 9.72%; in assay [3], -1.95%; in assay [4], 0.616%; with Trypanosoma cruzi it was -1.26%; in [5], 4.86%. Besides, the Percent Effect in assay [6] was 16%; in the assay filed under Homo sapiens, -11.7%; in [7], 5.26%; in assay [8], 10.3%; in assay [9] it was -1.86%.

For `CC(=O)N(Cc1ncc(C)o1)C1CCN(CCNC2CCCCC2)C1` (stereo not given), the Percent Effect in [1] is -1.61%; in assay [2], 2.7%; in assay [3], 2.29%; in assay [4], -9.81%; with Trypanosoma cruzi it was -9.68%; in [5], 0.744%. For the same compound, the Percent Effect in assay [6] is 13%; in the assay filed under Homo sapiens, 18.4%; in assay [7], -2.15%; in assay [8] it was -3.7%; in [9], -7.63%.

`Cc1cc(C)n(C2CN(CC(O)COc3ccc(F)cc3)C2)n1` (stereo not given): the Percent Effect in assay [1] was -3.4%; in [2] it was -20.8%; in [3], 2.93%; in [4], 9.67%; with Trypanosoma cruzi it was -1.12%; in [5], 1.42%. Moreover, the Percent Effect in assay [6] is -0.169%; in the assay filed under Homo sapiens it was -11.2%; in assay [7], 4.85%; in assay [8], -4.88%; in [9] it was -2.37%.

The record behind these values is ChEMBL document CHEMBL3988442, “University of Dundee, Small-Polar-MMV Screening Library” (2021).
